Data as given in PubChem BioAssay (NCATS).
Inconclusive results are not listed. Active and inactive are the calls of the source. The call rests on the fitted dose curve; in most records, active means well fitted curve in the direction sought with a large enough effect; inconclusive means small, poorly fitted or top-dose-only effect, or another doubt; inactive means no such curve, though single readings can be large; an effect the other way counts as inactive or inconclusive. Peptide text beside a SMILES is read from it. * marks the point of attachment. Octanoyl = CCCCCCCC(=O)*

Columns and labels:
[1] = test system: Zika virus NS2B-NS3 protease (linked construct); assay: Primary screen NINDS Rhodamine qHTS for Zika virus inhibitors (AID 1347160); further: nearly all actives have a fitted effect of over 55% in size; further: potency means the concentration at half of the fitted maximal effect
In short: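 Aprotinin served as in-plate control. Conditions: 25 nM linked NS2B-NS3, pH 8.0 Tris buffer, titrated compounds, 15 min preincubation and 15 min reaction with 1.5 microM Rhod110 substrate at room temperature.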

[2] = UWB1.289 Cancer Cell Toxicity qHTS against the NCATS CANVASS Library (AID 1347347); further: nearly all actives have a fitted effect of over 60% in size; further: potency means the concentration at half of the fitted maximal effect
In short: (§1)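 Quantitative HTS format: an 11-concentration series was applied to 1000 cells/well following a 4-hour attachment. Cultures ran 72 hours before ATP luminescence detection by CellTiter-Glo.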

[3] = Panc-1005 Cancer Cell Toxicity qHTS against the NCATS CANVASS Library (AID 1347349); further: nearly all actives have a fitted effect of over 60% in size; further: potency means the concentration at half of the fitted maximal effect
In short: as §1

[4] = SW1088 Cancer Cell Toxicity qHTS against the NCATS CANVASS Library (AID 1347350); further: nearly all actives have a fitted effect of over 75% in size; further: potency means the concentration at half of the fitted maximal effect
In short: as §1

[5] = U-118MG Cancer Cell Toxicity qHTS against the NCATS CANVASS Library (AID 1347351); further: potency means the concentration at half of the fitted maximal effect
In short: as §1

[6] = A2780 Cisplatin Sensitive Ovarian Cancer Cell Toxicity qHTS against the NCATS CANVASS Library (AID 1347353); further: nearly all actives have a fitted effect of over 60% in size; further: potency means the concentration at half of the fitted maximal effect
In short: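 750 cells/well, 4 h settle; 11-pt cpd titration; 72 h, 37 °C, 5% CO2; ATPLite 10 min RT; luminescence read.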

[7] = UWB1.289-WTBRCA1 Cancer Cell Toxicity qHTS against the NCATS CANVASS Library (AID 1347354); further: potency means the concentration at half of the fitted maximal effect
In short: (§2)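 1000 cells/well, 4 h pre-incubation 37 °C/5% CO2; 11-pnt titration; 72 h; CellTiter-Glo 15 min RT, luminescence.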

[8] = test system: NAD(P)H diaphorase (Clostridium kluyveri); assay: Diaphorse counterscreen qHTS: Assay Interference Panel against the NCATS CANVASS Library (AID 1347362); further: potency means the concentration at half of the fitted maximal effect
In short: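 Clostridium kluyveri diaphorase in PBS + 0.01% Tween-20 preincubated 15 min with compounds. Resazurin and NADH then added for 5 min at room temperature in the dark; resorufin fluorescence read (ex 525, em 598).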

[9] = KB-8-5-11 Cancer Cell Toxicity qHTS against the NCATS CANVASS Library (AID 1347364); further: nearly all actives have a fitted effect of over 75% in size; further: potency means the concentration at half of the fitted maximal effect
In short: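 CellTiter-Glo luminescence after 72 h exposure; 500 KB-8-5-11 cells/well, DMEM/10% FBS, 37C, 5% CO2; compounds in 11-pt qHTS. Follow-up confirmation included medium with 1uM tariquidar.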

[10] = SDT Cancer Cell Toxicity qHTS against the NCATS CANVASS Library (AID 1347365); further: nearly all actives have a fitted effect of over 60% in size; further: potency means the concentration at half of the fitted maximal effect
In short: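 Luminescent ATP read-out (CellTiterGlo) after 72 hr compound exposure of dog glioma SDT cells, 500 per well. Eleven-point titrations; bortezomib titration run alongside as control.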

[11] = target: Nuclear receptor subfamily 1 group I member 3 (Homo sapiens) (UniProt Q14994); assay: qHTS for Constitutive Androstane Receptor (CAR) Antagonist screened against the NCATS CANVASS Library (AID 1347372); further: potency means the concentration at half of the fitted maximal effect
Sequence of Nuclear receptor subfamily 1 group I member 3 (Homo sapiens) (Q14994 whole entry, looked up): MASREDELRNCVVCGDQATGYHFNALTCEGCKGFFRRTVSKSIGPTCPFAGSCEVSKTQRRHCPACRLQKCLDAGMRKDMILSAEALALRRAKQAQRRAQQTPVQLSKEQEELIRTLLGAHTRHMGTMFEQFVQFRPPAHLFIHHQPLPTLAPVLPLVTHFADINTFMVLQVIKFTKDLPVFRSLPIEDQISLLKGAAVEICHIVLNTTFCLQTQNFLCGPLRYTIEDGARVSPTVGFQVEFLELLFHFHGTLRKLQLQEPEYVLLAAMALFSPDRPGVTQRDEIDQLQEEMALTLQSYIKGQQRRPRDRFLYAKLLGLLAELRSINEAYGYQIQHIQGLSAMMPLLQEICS
In short: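 Luminescence readout (ONE-Glo, 30 min RT) of CYP2B6-2.2kb reporter in HepG2-hCAR cells after 24hr, 37C treatment with compound against 50 nM CITCO; CellTiter-Fluor viability read beforehand.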

[12] = qHTS for Hypoxia signaling pathway (HIF-1) antagonists against the NCATS CANVASS Library (AID 1347374); further: nearly all actives have a fitted effect of over 60% in size; further: potency means the concentration at half of the fitted maximal effect
In short: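 Beta-lactamase reporter under HRE control in ME-180 cells; CoCl2 stimulus (60 uM solution as added), compounds 11-pt qHTS, 17 h 37C. CCF4 dye 2 h RT, 460/530 nm emission. CellTiter-Glo viability in same wells.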

[13] = DH5-alpha competent E. coli microbial cell viability qHTS against the NCATS CANVASS Library (AID 1347377); conditions: outcome: dose series up to 46.1 µM unless noted
In short: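 Luminescent ATP read-out (BacTiter-Glo, 20 min RT) after overnight 37C culture of DH5-alpha E. coli with compounds; daunomycin control at 0.2 nM–9.2 uM final.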

[14] = qHTS for H2AX Agonists against the NCATS CANVASS Library (AID 1347378); further: potency means the concentration at half of the fitted maximal effect
In short: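 CHO-K1 cells were plated overnight at 37C, then exposed to compounds (concentration series, 0.76% DMSO final) for 3 hr at 37C. Lysates received Eu-cryptate anti-pH2AX (S139) and d2 anti-H2AX antibodies; after 24 hr at room temperature, TR-FRET 665/620 nm ratio was read.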

[15] = qHTS for Activators of p53 Stress Response Pathway screened against the NCATS CANVASS Library (AID 1347388)
In short: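 p53RE-bla HCT-116 cells (4000/well) were pre-incubated for 5 h, then treated with compound (11 points) for 16 h at 37C. After 2 h with CCF4, the 460/530 nm ratio gave reporter activation; CellTiter-Glo measured viability.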

[16] = Secretion counterscreen for inhibitors of the SERCaMP assay screened against the NCATS CANVASS Library (AID 1347390);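 further: light from luciferase secreted into medium read as a measure of general secretion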; further: potency means the concentration at half of the fitted maximal effect
In short: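 SH-SY5Y cells expressing constitutively secreted GLuc, 1000 cells/well, attached 4 h at 37C, then exposed to compounds (0.001 - 77 uM, 11-pnt series) for 20 h. Coelenterazine added; luminescence read to flag secretory-pathway interferers.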

[17] = qHTS for activators of dead-cell proteases activity screened against the NCATS CANVASS Library (AID 1347392);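 further: luminescence from protease leaking out of membrane-damaged cells cleaving impermeant substrate; rising signal means more cytotoxicity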
In short: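 HepG2, 2000 cells/well, 18 h attach; cpd 11-pt, 5 h 37C 5% CO2; CytoTox-Glo (AAF-aminoluciferin) 15 min RT; luminescence read.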

[18] = qHTS for inhibitors of Wild type Zika virus screened against the NCATS CANVASS Library (AID 1347396);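 further: ATP luminescence of surviving cells so rescue from viral cell killing; series mostly up to about 46 µM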
In short: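 Vero 766 cells, 1000/well, o/n attach; cpds pin-transferred (11-pt qHTS); WT Zika added; 72 h, 37C, 5% CO2; CellTiter Glo lumi. Uninfected + vehicle = 100% inhibition.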

[19] = qHTS assay for small molecule disruptors of mitochondrial membrane potential screened against the NCATS CANVASS Library (AID 1347389); further: nearly all actives have a fitted effect of over 60% in size; further: potency means the concentration at half of the fitted maximal effect
In short: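 Red/green fluorescence ratio read-out: J-aggregates ex 540/em 590 nm, monomers ex 490/em 535 nm. HepG2, 1 hr compound treatment, then 30 min Mito-MPS dye at 37C. 11-pt qHTS concentration series.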

[20] = HEK-293 Cancer Cell Toxicity qHTS against the NCATS CANVASS Library (AID 1347355); further: nearly all actives have a fitted effect of over 65% in size; further: potency means the concentration at half of the fitted maximal effect; on outcome: series mostly up to about 46 µM
In short: as §2

Measured: Potency

COc1ccc(CCCc2cc(O)c(OC)c(O)c2)c(O)c1O
active: [1] 11 µM | [8] 21.6 µM | [10] 0.166 µM
not listed: [19] | [20]
inactive: all other assays above

C[C@@H]1C[C@H]2C[C@]3(CCCCN3C)[C@@H]3C[C@H]2[C@H](C1)N(C)C3
not listed: [16] | [20]
inactive: all other assays above

C/C1=C\CC(=O)/C=C/C=C\c2csc(n2)[C@@H](C)NC(=O)C[C@@](S)([C@@H](C)C(=O)O)CC1
not listed: [1] | [8] | [12] | [14]
inactive: all other assays above

COc1c(O)cc2oc(-c3ccccc3)cc(=O)c2c1O
active: [1] 44 µM | [6] 20.9 µM | [12] 9.41 µM
not listed: [2] | [9] | [18] | [19]
inactive: all other assays above

CC(C)(Br)[C@@H](Cl)C[C@H](Br)[C@](C)(Cl)/C=C/Br
active: [2] 18.8 µM | [5] 18.8 µM | [6] 2.35 µM | [10] 18.7 µM | [19] 16.6 µM
not listed: [1] | [3] | [4] | [9] | [12] | [20]
inactive: all other assays above

CN1C(=O)[C@]23SS[C@@]1(C)C(=O)N2[C@H]1Nc2ccccc2[C@]1(c1c[nH]c2ccccc12)[C@@H]3O
inactive: [13] | [17]
active: [2] 0.747 µM | [3] 0.668 µM | [4] 0.237 µM | [6] 0.132 µM | [20] 0.743 µM | [9] 2.35 µM | [10] 0.743 µM | [11] 10.5 µM | [12] 0.941 µM | [14] 21.7 µM | [16] 1.72 µM

CS/C=C/C(N)=O
not listed: [1]
inactive: all other assays above

CCCCCCCC(=O)N[C@@H](CC(C)C)C(=O)N[C@H](C=O)CCC(=O)O (Octanoyl-Leu-Glu-aldehyde)
not listed: [1]
inactive: all other assays above

CCCCCC[C@H](CCCCC[C@@H](O)C(N)=O)OC(=O)[C@@H]1CC=CN1C(=O)c1ccccc1O
active: [1] 62.1 µM | [2] 6.66 µM
not listed: [4] | [6] | [7] | [8] | [10] | [13]
inactive: all other assays above

CCCCCCC[C@@H](C/C=C/CCC(=O)NCCc1c[nH]c2ccccc12)OC
active: [1] 49.3 µM
not listed: [2] | [4] | [10] | [13] | [18] | [19] | [20]
inactive: all other assays above

CC(=O)O[C@H]1CC[C@@]2(C)C(CC[C@]3(C)C2CC=C2C4CC(C)(C)CC[C@]4(C)CC[C@]23C)C1(C)C (some centres undefined)
not listed: [1] | [19]
inactive: all other assays above

C=C1/C=C\C(CCC)=C\c2csc(n2)C(C)NC(=O)C[C@@]2(CC(=O)O)CCC(=C)[C@H](C1)S2 (some centres undefined)
not listed: [1] | [10]
inactive: all other assays above

COc1ccc2cc(NC(=O)C3=NO[C@H]4[C@H](O)C=C[C@@H](Cl)[C@@]4(O)C3)c(=O)oc2c1OC
active: [6] 9.35 µM
not listed: [1] | [10] | [16]
inactive: all other assays above

CC(=O)[C@@H]1[C@@H](O)C[C@H]2[C@]3(C)CC[C@H]4C(C)(C)CCC[C@]4(CO)[C@H]3C[C@H]3OC(=O)[C@@H]1[C@@]32C
active: [1] 55.3 µM
not listed: [2] | [20]
inactive: all other assays above

C/C1=C/[C@@H](C)[C@H](O)C/C=C/CC/C=C/C(=O)O[C@@H]1[C@H](C)C(=O)/C=C/CC1CC(=O)NC(=O)C1
active: [1] 44 µM | [3] 11.9 µM | [4] 21.1 µM | [5] 21.1 µM | [6] 3.72 µM | [20] 7.43 µM | [10] 9.35 µM | [12] 7.47 µM
inactive: [8] | [9] | [13] | [14] | [17] | [18]

COc1ccc([C@@H]2c3cc(OC)c(OC)cc3C(=O)C(C)C2C)cc1OC (some centres undefined)
not listed: [1] | [6]
inactive: all other assays above

C[C@@H]1O[C@@H](O[C@@H]2[C@@H](O)[C@H](O[C@@H]3[C@@H](O)[C@@H](O)C(O[C@H]4[C@H](OC(=O)[C@]56CCC(C)(C)C[C@H]5C5=CCC7[C@@]8(C)C[C@H](O)[C@H](O[C@@H]9C[C@H](CO)[C@@H](O)[C@H](O)[C@H]9O)[C@@](C)(CO)C8[C@H](O)C[C@@]7(C)[C@]5(C)CC6)OC[C@H](O)[C@@H]4O)O[C@H]3C)OC[C@H]2O)[C@H](O)[C@H](O)[C@H]1O (some centres undefined)
active: [1] 24.3 µM
not listed: [2]
inactive: all other assays above

Oc1ccc([C@H]2Oc3ccc(/C=C/c4cc(O)cc(O)c4)cc3C2c2cc(O)cc(O)c2)cc1 (some centres undefined)
active: [1] 24.7 µM
not listed: [2] | [4] | [12] | [15]
inactive: all other assays above

C=CC(C)(C)C(=O)[C@@H](C)[C@@H]1CC[C@](C)(C=C)O1
not listed: [2] | [6]
inactive: all other assays above

O=C1C[C@@H](c2ccc(O)c(-c3c(O)cc(O)c4c3O[C@H](c3ccc(O)cc3)CC4=O)c2)Oc2cc(O)cc(O)c21
not listed: [1] | [2]
inactive: all other assays above

O=c1cc(-c2ccc(O)c(O[C@@H]3O[C@H](CO)[C@@H](O)[C@H](O)[C@H]3O)c2)oc2cc(O[C@@H]3O[C@H](CO)[C@@H](O)[C@H](O)[C@H]3O)cc(O)c12
active: [1] 27.7 µM
not listed: [2] | [6] | [8] | [10]
inactive: all other assays above

CC1=CC2=C[C@H](C)C[C@@]23OC(=C(C)C3=O)CC(C)(C)/C=C/C1=O
inactive: [8] | [11] | [13] | [15]
active: [1] 55.3 µM | [3] 0.943 µM | [4] 5.95 µM | [5] 0.749 µM | [6] 0.209 µM | [7] 11.8 µM | [20] 0.526 µM | [9] 2.09 µM | [10] 0.662 µM | [12] 0.265 µM | [14] 1.72 µM | [19] 5.24 µM | [16] 1.93 µM

C[C@@H]1O[C@@H](Oc2c(-c3ccc(O)cc3)oc3cc(O)cc(O)c3c2=O)[C@H](O)[C@H](O)[C@H]1O
active: [1] 44 µM
not listed: [8] | [12] | [15]
inactive: all other assays above
